SARS 3CLpro inh – SARS-CoV 3CLpro protease inhibitors, primary screen, biochemical, quenched FRET; Replicase polyprotein 1ab (Severe acute respiratory syndrome coronavirus), P0C6X7; recombinant SARS-CoV 3CLpro, quenched FRET peptide cleavage; inhibition, % at 6 µM; 290,000 tested, 0.14% active; in the data active = inhibition above about 12%
BoNT-A LC inh2 – BoNT/A light chain protease inhibitors, primary screen, biochemical, flow cytometry, MLPCN library; AID 588499, 2011; inhibition, % at 10 µM; Botulinum neurotoxin type A light chain protease (Clostridium botulinum A str. ATCC 3502); multiplex microsphere protease substrate cleavage; 360,000 tested, 0.17% active; note: plate controls were buffer without enzyme for full effect and enzyme alone for no effect
CCHF vOTU inh – CCHFV vOTU protease inhibitors, primary screen, biochemical, Pep-AMC substrate, fluorescence | 370,000 tested, 0.55% active | Crimean-Congo hemorrhagic fever virus L polyprotein viral ovarian tumor (vOTU) protease … | inhibition, % at 11.5 µM; in the data active = inhibition above about 30%; note: 0% = vehicle wells with enzyme and 100% = no enzyme wells
Anthrax LF inh2 – Bacillus anthracis LF protease inhibitors, primary screen, biochemical, multiplex microsphere, MLPCN library; inhibition, % at 10 µM; AID 588501, 2011; Lethal factor (Bacillus anthracis), P15917; multiplex microsphere protease cleavage assay; 360,000 tested, 0.12% active; note: plate controls were buffer without enzyme for full effect and enzyme alone for no effect
Autofluor counter – compound fluorescence in toxin protease inhibitor counterscreen; compound autofluorescence counterscreen, microsphere flow cytometry; active compounds read high; fluorescence intensity (no concentration beside the values); 360,000 tested, 3.1% active; AID 624483; in the data active = fluorescence intensity above about 16000; inconclusive = no clear call, values can overlap the other calls
BoNT-F LC inh – BoNT/F light chain protease inhibitors, primary screen, biochemical, flow cytometry, MLPCN library. Multiplex microsphere protease cleavage assay. inhibition, % at 10 µM. 360,000 tested, 0.22% active; in the data active = inhibition above about 35%, passing the limit was not always enough; inconclusive = no clear call, values can overlap the other calls; note: plate controls were buffer without enzyme for full effect and enzyme alone for no effect
Numbers without * were called inactive. The list is not random: actives were taken first. Their share in the collection is about 3.9%. Cut-off read from the data, not from the text of the source, unless noted: active = inhibition above about 30%; inconclusive = no clear call, values can overlap the other calls; inactive = below that.

What do the screens show for `Cc1ccc(S(=O)(=O)NCCNC(=O)C2CCCNC2=O)cc1` (stereo not drawn)?
SARS 3CLpro inh: -6; BoNT-A LC inh2: -1; CCHF vOTU inh: 11; Anthrax LF inh2: -1; Autofluor counter: 4364; BoNT-F LC inh: inconclusive

Results for O=C1N(CN2CCN(Cc3ccccc3)CC2)c2ccccc2C12OCCCO2 ?
SARS 3CLpro inh: 4; BoNT-A LC inh2: 0; CCHF vOTU inh: -11; Anthrax LF inh2: 3; Autofluor counter: 4344; BoNT-F LC inh: -3

What do the screens show for `COc1ccc(N2CCN(c3oc(-c4ccccc4OC)nc3C#N)CC2)cc1`?
SARS 3CLpro inh: 5; BoNT-A LC inh2: -3; Anthrax LF inh2: -4; Autofluor counter: 21565*; BoNT-F LC inh: -5

How did C=C(c1ccccc1)c1ccc(N(C)C)cc1 do in these assays?
SARS 3CLpro inh: -2; BoNT-A LC inh2: 0; CCHF vOTU inh: -13; Anthrax LF inh2: 0; Autofluor counter: 4239; BoNT-F LC inh: 11

How did Cc1ccc(/C(O)=C2\C(=O)C(=O)N(CCN(C)C)C2c2ccccc2F)cc1 (stereo not drawn) do in these assays?
SARS 3CLpro inh: 1; BoNT-A LC inh2: inconclusive; CCHF vOTU inh: 5; Anthrax LF inh2: -6; Autofluor counter: 20048*; BoNT-F LC inh: 0

Results for OCCN1CCN(C(=S)c2ccc(Br)cc2)CC1 ?
SARS 3CLpro inh: 1; BoNT-A LC inh2: inconclusive; CCHF vOTU inh: 0; Anthrax LF inh2: -4; Autofluor counter: 21663*; BoNT-F LC inh: 8

Results for Cc1ncoc1C(=O)Nc1cccc(Cl)c1C ?
SARS 3CLpro inh: -3; BoNT-A LC inh2: -4; CCHF vOTU inh: -16; Anthrax LF inh2: -1; Autofluor counter: 23395*; BoNT-F LC inh: -2

How did COc1ccc(S(=O)(=O)Nc2cccc(/C=C/C(=O)O)c2)cc1 do in these assays?
SARS 3CLpro inh: 1; BoNT-A LC inh2: 0; CCHF vOTU inh: -16; Anthrax LF inh2: 0; Autofluor counter: 2624; BoNT-F LC inh: -3

Results for CC(NC(=O)C(=O)NCC1CCCO1)c1ccccc1 (stereo not drawn) ?
SARS 3CLpro inh: 0; BoNT-A LC inh2: 0; CCHF vOTU inh: -4; Anthrax LF inh2: -3; Autofluor counter: 4085; BoNT-F LC inh: 1

What do the screens show for `CCCC(=O)N1CCCC1(C)C(=O)NCc1c(F)ccc(C)c1F` (stereo not drawn)?
BoNT-A LC inh2: 0; CCHF vOTU inh: 16; Anthrax LF inh2: -6; Autofluor counter: 3498; BoNT-F LC inh: 2

Results for CCCCCCOC(=O)C1=C(C)NC(=O)NC1c1ccc2c(c1)OCO2 (stereo not drawn) ?
SARS 3CLpro inh: -2; BoNT-A LC inh2: 0; CCHF vOTU inh: 14; Anthrax LF inh2: 13; Autofluor counter: 3290; BoNT-F LC inh: -18

Results for Cc1sc(NC(=O)c2ccco2)c(CN2CCN(c3ccccn3)CC2)c1C ?
SARS 3CLpro inh: 1; BoNT-A LC inh2: 0; Anthrax LF inh2: -2; Autofluor counter: 23314*; BoNT-F LC inh: -2

How did CCC(CC)C(=O)c1c[nH]c(C(=O)NCCCn2ccnc2)c1 do in these assays?
SARS 3CLpro inh: 4; BoNT-A LC inh2: inconclusive; CCHF vOTU inh: 3; Anthrax LF inh2: 0; Autofluor counter: 22434*; BoNT-F LC inh: -2

Results for COC(=O)c1sccc1-c1ccc(/C=N/OC(=O)c2ccccc2)o1 ?
SARS 3CLpro inh: 4; BoNT-A LC inh2: 6; CCHF vOTU inh: 11; Anthrax LF inh2: -3; Autofluor counter: 20465*; BoNT-F LC inh: 5

Results for Cc1cc(NO)c(C(C)C)cc1N=O ?
SARS 3CLpro inh: 1; BoNT-A LC inh2: 0; CCHF vOTU inh: -2; Anthrax LF inh2: 0; Autofluor counter: 1955; BoNT-F LC inh: -3

Results for COc1ccc(CNC(=O)CCCn2c(SCC#N)nc3cc4c(cc3c2=O)OCO4)cc1 ?
SARS 3CLpro inh: -2; BoNT-A LC inh2: 3; CCHF vOTU inh: -2; Anthrax LF inh2: -1; Autofluor counter: 21923*; BoNT-F LC inh: 0

Bioassay records (PubChem)
